Experimental data from PubChem BioAssay AID463205 (Broad Institute, 2010).
About 20 (0.8%) of roughly 2,400 compounds were called active. The sample holds actives, similar compounds and a random draw of the others, so the mix is not that of the screen.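 The calls were made as follows: active = AC50 no more than ten times the highest tested concentration, or full inhibition at every dose giving a flat fit (cut at about 30 µM in these data); inconclusive = flat fit with activity between 30% and 70%, or poor-quality invalid fit; inactive = AC50 more than ten times the top tested dose.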

test: luciferase-based ADP detection interference – biochemical, luminescence, cell-free, homogeneous, artefact control for GSK-3a inhibitor project, dose response (AID 463205); details: Cell-free ADP-Glo detection reagents, 5 uM ADP;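 also: kinase-free counter-screen against the ADP-Glo detection reagents only; potency is for inhibitors that reduce the luminescence signal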

AC50, inactive:
COc1ccc(NC(=O)CSc2nnc(-c3cccc(O)c3)o2)cc1 > 30 µM, COc1ccc(O)c(-c2nc(N)nc(N)n2)c1 > 30 µM, CCN1CCN(c2nc(Nc3cccc(F)c3)nc(N)c2[N+](=O)[O-])CC1 > 30 µM, O=C(CSc1nnc(-c2ccncc2)s1)Nc1ccccc1 > 30 µM, C=CCNc1nc(N)c(C(=O)Nc2cc(C)on2)s1 > 30 µM, O=C(CCN1CCOCC1)Nc1cccc(Br)c1 > 30 µM, O=C(COC(=O)c1ccc(F)cc1F)Nc1ccc(Cl)cn1 > 30 µM, Cc1ccnc(NC(=O)Cn2c(=O)oc3cc(S(=O)(=O)N4CCCC4)ccc32)c1 > 30 µM, CCOC(=O)c1nnn(-c2ccc(OC)cc2)c1N > 30 µM, Clc1cccc(/C=N/Nc2ncnc3ccccc23)c1 > 30 µM, CCNc1cc(N2CCCC2)ccc1[N+](=O)[O-] > 30 µM, COC(=O)C1(C#N)C(c2ccccc2)C1(C(=O)OC)C(=O)OC (stereo not drawn) > 30 µM, O=C(CSc1ccccn1)Nc1nc2ccc(Br)cc2s1 > 30 µM, Nc1nonc1-n1nnc(C(=O)N/N=C/c2ccccc2Cl)c1-c1ccccc1 > 30 µM, Nc1ncnc2c1ncn2[C@@H]1O[C@H](COS(=O)(=O)O)[C@@H](O)[C@H]1O > 30 µM, Cc1nc(NCC2CCCO2)nc2c1C(=O)CC(C)(C)C2 (stereo not drawn) > 30 µM, COc1ccccc1NC(=O)Nc1ccccc1Br > 30 µM, N#Cc1sc2nc3c(c(-c4ccco4)c2c1N)CCCC3 > 30 µM, COc1ccc(C(=O)O/N=C(\N)c2ccccn2)c(OC)c1 > 30 µM, CC(=O)c1sc(NC(=O)CN2C(=O)NC3(CCCC3)C2=O)nc1-c1ccccc1 > 30 µM, CCOC(=O)c1[nH]c2c(c1C)C(=O)CC(c1ccc(OC)c(OC)c1)C2 (stereo not drawn) > 30 µM, Cc1ccc2c(c1)COc1c3ccc(C(=O)N4CCOCC4)cc3nn1-2 > 30 µM, O=C(Nc1cccc(O)c1)c1ccc([N+](=O)[O-])cc1Cl > 30 µM, C(=N\Nc1ncnc2sc3c(c12)CCC3)/c1ccncc1 > 30 µM, NCCNc1ccc([N+](=O)[O-])c(NC2CC2)c1 > 30 µM, O=C(NCCN1CCN(Cc2ccccc2)CC1)Nc1cc(Cl)cc(Cl)c1 > 30 µM, COc1ccc(/C=C/c2nc(N)nc(-c3ccccc3O)n2)cc1OC > 30 µM, COc1cccc(/C=N/n2nnnc2N)c1OCC#N > 30 µM, O=C(CSc1nnc(-c2ccc(O)cc2)o1)Nc1ccccc1Br > 30 µM, CCc1cc(C(=O)c2ccc(OC)cc2)c(NC(=O)COCC(=O)O)s1 > 30 µM, C[n+]1cccc(C2C(C#N)=C(N)Oc3c2ccc2ccccc32)c1 (stereo not drawn) > 30 µM, N#CC1=C(SCc2ccccc2)NC(=O)CC1c1ccco1 (stereo not drawn) > 30 µM, CCCOc1ccc(-c2nnc(N)s2)cc1 > 30 µM, O=C(Nc1cccc(Cl)c1N1CCOCC1)c1ccc(Br)o1 > 30 µM, Cc1ccc(NC(=O)CSCc2nc3c(nnn3Cc3ccc(F)cc3)c(=O)[nH]2)c(C)c1 > 30 µM, CCCc1[nH]nc2c1C(c1ccc(O)c(OC)c1)C(C#N)=C(N)O2 (stereo not drawn) > 30 µM, CC(C)CC(=O)NC(=S)Nc1sc2c(c1C(N)=O)CCC2 > 30 µM, CN(c1nc2nonc2nc1NC1CC1)C1CCOC1 (stereo not drawn) > 30 µM, C#CCOCCOCCOCCNc1nc(N2CCN(C(=O)CCCCCCCCCCNC(=O)[C@H]([C@@H](C)CC)n3cc(CCCCCN)nn3)CC2)nc(N2CCN(C(=O)CCCCCCCCCCNC(=O)[C@H](CO)n3cc(CCCCCN)nn3)CC2)n1 > 30 µM, COc1ccc(Cl)cc1Nc1nc(N)c2ccccc2n1 > 30 µM, COc1ccc(CCn2cnc(=O)c(C#N)c2C)cc1OC > 30 µM, Cc1cccc(NC(=O)CSCc2nc3c(nnn3Cc3ccc(F)cc3)c(=O)[nH]2)c1C > 30 µM, CC(/C=N/NC(=O)CSc1nc2ccccc2n1C)=C\c1ccco1 > 30 µM, COc1ccc(/C=C2\Oc3cc(OCC(=O)N4CC(O)C[C@H]4C(=O)O)ccc3C2=O)c(OC)c1OC (stereo partly drawn) > 30 µM, CC(C)(C)c1ccc(/C=C2\Oc3cc(O)ccc3C2=O)cc1 > 30 µM, Cc1cc(C)c2[nH]c(O)c(N=Nc3ccc(C(=O)O)cc3)c2c1 > 30 µM, Nc1c(S(=O)(=O)c2ccccc2)nnn1-c1ccccc1 > 30 µM, O=C(O)CCSc1nnc(-c2ccncc2)n1-c1ccccc1 > 30 µM, COc1ccc(Nc2sc(C(=O)c3ccc(Cl)cc3)c(N)c2C(=O)Nc2ccccc2OC)cc1 > 30 µM, Cc1cc(=O)[nH]c2cc(O)ccc12 > 30 µM, CC1(C)Cc2cccc(C(=O)NCc3ccco3)c2O1 > 30 µM, COc1ccc(-c2nnc(SCC(=O)Nc3ccccc3OC)o2)cc1 > 30 µM, CC(=O)N1CCN(c2ccccc2NC(=O)c2ccc(Br)o2)CC1 > 30 µM, CCN(CC)C(=O)c1oc2ccc(S(=O)(=O)N3CCCCCC3)cc2c1C > 30 µM, COc1ccc(C(=O)c2ccccc2Cl)cc1 > 30 µM, CCN(C(=O)C1CCCN1S(=O)(=O)c1cccc2nsnc12)c1ccccc1 (stereo not drawn) > 30 µM, Fc1ccc(Nc2ncnc3ccccc23)cc1 > 30 µM, O=C(O)COc1c(Cl)cc(/C=C2/NC(=O)NC2=O)cc1Br > 30 µM, CN(C)Cc1c(C(=O)N/N=C/C2CC=CCC2)nnn1-c1nonc1N (stereo not drawn) > 30 µM, O=C(c1ccco1)N(Cc1cccc([N+](=O)[O-])c1)c1ccc(Br)cc1 > 30 µM, CCOC(=O)c1sc(NC(=O)C2CC2)nc1C > 30 µM, CCOc1ccc2ccccc2c1/C=N/n1cncn1 > 30 µM, Nc1nc2n(n1)C(c1ccc(F)cc1)CC(c1ccc(F)cc1)N2 (stereo not drawn) > 30 µM, COc1cccc(/C=c2\s/c(=C\C(=O)C(C)(C)C)[nH]c2=O)c1 > 30 µM, COc1cc(/C=N/NC(=O)c2ccoc2C)ccc1O > 30 µM, O=C(COC(=O)c1cccs1)Nc1ccc(Cl)cn1 > 30 µM, CCc1c(C)c(C#N)c2nc3ccccc3n2c1NC > 30 µM, O=C(CSc1ccccc1)Nc1ccc2c(c1)C(=O)NC2=O > 30 µM, N#CC1=C2SCN(Cc3ccco3)CN2C(=O)CC1c1c(F)cccc1Cl (stereo not drawn) > 30 µM, COc1cccc(NC(=O)[C@@H]2CCCN2S(=O)(=O)c2cccc3cccnc23)c1 > 30 µM, Cc1ccc(OCC(=O)N2CCN(c3nnc(-c4ccccc4)c4ccccc34)CC2)cc1 > 30 µM, Cc1nc(N2CCOCC2)nc(N2CCCCC2)c1[N+](=O)[O-] > 30 µM, CCOC(=O)CC(C#N)c1c[nH]c2ccccc12 (stereo not drawn) > 30 µM, CNc1ccc(/C=C/C(=O)c2ccc3c(c2)OCCO3)cc1[N+](=O)[O-] > 30 µM, Cc1ccc(C(=O)O/N=C(\N)c2cccc([N+](=O)[O-])c2)cc1 > 30 µM, CCCCN(CC)C(=O)c1oc2ccc(S(=O)(=O)N3CCCC3)cc2c1C > 30 µM, O=C(CNC(=O)c1ccccc1)N/N=C/C=C/c1ccccc1 > 30 µM, Cc1ccc(-c2nc3n(n2)Cc2ccccc2-3)cc1 > 30 µM, CCCCCCCCCCCCCCCC[N+](C)(C)CC > 30 µM, Cc1ccc(S(=O)(=O)N2CCN(CC(=O)N/N=C\c3ccccn3)CC2)cc1 > 30 µM, CC(=O)Nc1ccc(Nc2ncnc(N)c2[N+](=O)[O-])cc1 > 30 µM, CC(C)c1c(C(=O)N/N=C/c2ccncc2)nnn1-c1nonc1N > 30 µM, COc1cccc(-c2nc(-c3ccccc3)[nH]c(=O)c2C#N)c1 > 30 µM, Fc1ccc(-c2nc3n(n2)Cc2ccccc2-3)cc1 > 30 µM, O=C(COC(=O)c1cccc(S(=O)(=O)N2CCOCC2)c1)Nc1ncc(Cl)cc1Cl > 30 µM, O=C(Nc1ccccc1C(=O)N1CCOCC1)c1cccnc1 > 30 µM, Cc1sc2ncnc(NCCCN3CCCC3=O)c2c1C > 30 µM, CC(C)(C)NC(=O)/C(=C\c1ccccc1F)NC(=O)c1ccc([N+](=O)[O-])cc1 > 30 µM, CN(C)c1ccc(/C=N/NC(=O)c2ccccc2Cl)cc1 > 30 µM, Cc1cccc2c(N=Nc3ccccc3)c(O)[nH]c12 > 30 µM

AC50, active:
Cc1occc1C(=O)N/N=C/c1ccc(N(C)C)cc1 28.1 µM, CCn1c(C)nc2cc(-c3nc4n(n3)Cc3ccccc3-4)ccc21 24.3 µM, Cn1c(N=Nc2ccccc2)nc2ccccc21 27.9 µM
